From PubChem
Hits are enriched below; roughly 0.39% of the tested compounds scored in any of these assays.
ERG-DNA inh = inhibitors of human ERG Ets domain-DNA interaction; P11308; Potency, µM (series often up to 76.9 µM), for inactives: top-dose FP activity, negative = inhibition, hits mostly inhibitors; fluorescence polarization, His-ERG Ets domain / labelled DNA; AID 624246; actives 0.028% (n = 370,000); active = well fitted inhibition curve with a large enough effect in the polarisation, with a control signal flat; inconclusive = small, poorly fitted or top-dose-only effect, or effect the other way, or a change in a side signal; inactive = no such curve, though single readings can be large or run the other way; the % refers to the polarisation;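 also: polarization taken with two DNA probes labelled with fluorescein and Texas red; potency is read from the fitted curve at half-maximal effect; % of control where 0% means no effect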
Target sequence (P11308 whole entry, looked up, the tested form may be a part): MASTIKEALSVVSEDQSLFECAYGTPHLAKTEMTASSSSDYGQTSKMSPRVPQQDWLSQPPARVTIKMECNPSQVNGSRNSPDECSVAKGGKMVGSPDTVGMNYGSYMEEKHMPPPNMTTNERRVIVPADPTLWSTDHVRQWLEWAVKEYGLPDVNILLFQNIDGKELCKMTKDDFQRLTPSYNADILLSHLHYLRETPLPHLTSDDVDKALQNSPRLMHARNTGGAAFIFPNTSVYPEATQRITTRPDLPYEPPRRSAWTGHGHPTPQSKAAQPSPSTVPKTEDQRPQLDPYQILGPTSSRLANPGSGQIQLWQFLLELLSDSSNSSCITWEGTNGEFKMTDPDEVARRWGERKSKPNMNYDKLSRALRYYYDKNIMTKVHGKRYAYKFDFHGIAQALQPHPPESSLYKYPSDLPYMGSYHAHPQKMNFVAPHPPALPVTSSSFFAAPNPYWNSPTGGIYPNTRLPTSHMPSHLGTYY
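His-tagged ERG Ets domain (1 uM in the protein solution; 300mM KCl, 50mM Tris-HCl, 1mM EDTA, 1mM DTT, pH 7.5) received compound, then a probe mix of 5 nM fluorescein-DNA and 100nM Texas-615-DNA. Fluorescence polarization was read for both dyes.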
MmCpn inh = blocks the Methanococcus maripaludis chaperonin Mm-Cpn. purified Mm-Cpn ATPase, ADP Transcreener TR-FRET. Potency, µM (top dose mostly 76.9 µM), for inactives: at the top dose activity, negative = inhibition, most hits filed as inhibitors. actives 0.031% (n = 330,000). AID 504842; also: potency is read from the fitted curve at half-maximal effect; % is scaled to controls: 0 for no effect and ±100 for the full control effect; nearly all actives have a fitted effect of over 80% in size
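ATP (10 uM final) was added to archaeal chaperonin (25 nM final) after 10 min exposure to test compound at 37°C; after 30 min further incubation, ADP was detected by competitive TR-FRET.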
Anesthetic bind = candidate novel general anesthetic via apoferritin binding; P02791; apoferritin/1-aminoanthracene competitive binding, fluorescence; Potency, µM (highest dose often 77.5 µM), inactives show top-dose activity change, negative = displacement, most hits filed as inhibitors; actives 0.074% (n = 350,000); AID 485281; also: potency is read from the fitted curve at half-maximal effect; % is scaled to controls: 0 for no effect and ±100 for the full control effect; nearly all actives have a fitted effect of over 20% in size
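Apoferritin-based anesthetic binding model; compound displacement of fluorescent 1-AMA measured as endpoint fluorescence after 10 minutes at room temperature, scaled to free-ligand and complex controls.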
CCT chaperon mod = modulators of cytosolic chaperonin (CCT/TRiC) activity; AID 651819; actives 0.3% (n = 360,000); activity change, % (test concentration not listed), hits read low; purified chaperonin ATPase assay, HTRF ADP detection, 30 min; in the data active = activity change below about -30%; also: % is scaled to controls: 0 for no effect and ±100 for the full control effect
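Enzyme 40 or 20 nM (batch-dependent) in Tris pH 7.4/KCl/MgCl2/DTT; cpd 76 uM single point; ATP 10 uM; 30 min 37 °C; Transcreener ADP HTRF detection, 30 min RT; ratio 665/615.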
Starred values were filed as active, the others as inactive; ? = inconclusive; / = no result shown; ! = not active in a repeat; [ ] = another dose, or the depositor's remark. Unless noted, calls follow the shape of the dose curve; as a rule, active = well fitted curve in the direction sought with a large enough effect; inconclusive = small, poorly fitted or top-dose-only effect, or another doubt; inactive = no such curve, though single readings can be large; an effect the other way counts as inactive or inconclusive.

SMILES	ERG-DNA inh	MmCpn inh	Anesthetic bind	CCT chaperon mod
CC(NC(=O)C1CCN(C(=O)N2CCOc3ccccc32)CC1)c1ccccc1 (configuration not stated)	-3.2%	/	15.8µM*	/
CCC(=O)N1CCC1(C)C(=O)Nc1ccc(OC)c(OC)c1 (configuration not stated)	/	/	/	0.6
COc1nc(NC23CC4CC(CC(C4)C2)C3)nc(OC)n1	-1.7%	-1.4%	7.08µM*	3.0
Cc1cc2cc(CNS(=O)(=O)c3ccccc3)ccc2n1C	11.2µM*	?	-22.0%	0.4
COc1ccc(C2CC(c3ccccc3)=NN2C(=S)Nc2ccccc2)cc1 (configuration not stated)	5.7%	50.1µM*	-10.2%	-8.6
C=CCn1c(SCC(=O)O)nnc1-c1ccc(C(C)(C)C)cc1	-8.9%	-5.7%	-11.6%	-30.8*
CCn1cc(/C=C(\NC(=O)c2ccc(C)cc2)C(=O)NCCCn2ccnc2)c2ccccc21	4.2%	/	-7.9%	/
O=C(Nc1cccc(Br)c1)N1CCC(CN2CCCCC2)CC1	-4.3%	/	-4.1%	/
Cc1ccc(-c2cc(C(=O)OC3CCOC3=O)c3ccccc3n2)c(C)c1 (configuration not stated)	-1.9%	-0.7%	-21.0%	-2.1
O=C1CSc2ccc(S(=O)(=O)NCc3ccc(F)cc3)cc2N1	4.8%	0.5%	-17.0%	2.0
CSc1nc(Sc2ccccc2Cl)c2ccccc2n1	-5.7%	-25.1%	1.9%	-76.7*
Nc1cccc(N2C(=O)c3cccc4c(N)ccc(c34)C2=O)c1	?	-4.1%	102.2%	-0.6
CN(C)C(CNC(=O)/C=C/c1cccc(Cl)c1)c1ccccc1 (configuration not stated)	39.8µM*	0.8%	-18.3%	1.3
CCC1Cc2cc(O)ccc2C2=C1c1ccc(O)cc1CC2CC (configuration not stated)	/	/	-8.0%	/
CO/N=C(\C)CCN1CCc2nc(-c3ccccc3)c(-c3ccccc3)cc2C1	/	/	-6.7%[15.3 µM]	/
C/C(=N\NC(=O)c1nnn(-c2nonc2N)c1CN(C)c1ccccc1)c1ccc(O)cc1	1.6%	4.9%	-19.6%	-2.6
COc1ccc(-c2nc3ccccc3s2)cc1NC(=O)COc1cccc(C)c1	9.9%	/	124.7%	/
O=C(O)Cc1c(Cl)ccc(Cl)c1Cl	/	/	0.6%	/
Cc1cc(C(=O)OCc2nnc(-c3ccccc3)o2)c(C)n1-c1ccccc1	-2.2%	-0.5%	49.7%	-127.5*
Cn1c(=O)c2c([nH]c(=S)n2Cc2ccc(Cl)cc2)n(C)c1=O	9.1%	-8.7%	-4.5%	-83.8*
CC(C)(C)CNc1nc(C#N)nc(Nc2ccccc2)n1	/	/	-17.4%	/
Nc1cc(C(F)(F)F)ccc1NCCc1ccccn1	30.4%	-5.1%	-5.5%	-107.3*
CC(C)(C)Cc1nnc(NC(=O)c2ccco2)s1	9.1%	-0.9%	-14.9%	-75.7*
O=S(=O)(c1ccc2[nH]c3c(c2c1)CCCC3)N1CCCCC1	11.1%	-0.5%	-20.1%	-73.0*
CN(C)c1cccc(C(=O)OCCCC(=O)c2ccc(F)cc2)c1	-8.8%	-1.2%	/	-38.3*
SMILES	ERG-DNA inh	MmCpn inh	Anesthetic bind	CCT chaperon mod
Cc1ccc(NC(=O)Cn2c(=O)n(CCC(=O)N3CCc4ccccc4C3)c(=O)c3ccccc32)cc1	-1.6%	/	2.0%	/
Cc1ccc(-c2nc3ccc(Cl)cc3n2OC(C)C(=O)O)cc1 (configuration not stated)	11.5%	0.4%	-3.2%	-55.3*
O=C(Cc1ccc(S(=O)(=O)N2CCCC2)s1)N1CCN(c2ccccc2)CC1	5.3%	-0.9%	-10.6%	-92.7*
Cc1cc(C(F)(F)F)nn1CC(=O)Nc1cccnc1	-0.9%	0.7%	-9.8%	-41.0*
CCC(=O)CC	/	/	-0.5%	/
CCOC(=O)c1c(C)[nH]c(C)c1S(=O)(=O)N1CCCC(C(=O)N2CCN(c3ccccc3F)CC2)C1 (configuration not stated)	-12.5%	/	1.0%	/
